Source: PubChem BioAssay (National Center for Advancing Translational Sciences (NCATS))
Many of the other results were omitted from the sample, so hits are more common in it than they were.
Pf Dd2 growth: inhibitors of Plasmodium falciparum Dd2 growth; Potency, µM (highest dose often 28.9 µM), usual class: inhibitors; 4.3% of 120,000 active; P. falciparum Dd2 growth, SYBR Green, 72 h; active = well fitted inhibition curve with a large enough effect; also: nearly all actives have a fitted effect of over 65% in size
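Infected erythrocytes (Dd2, 0.3% parasitemia, 2.5% hematocrit final) are added to compound in RPMI-1640/Albumax II medium, grown 72 h at 37C in low oxygen, then lysed with saponin/Triton-X containing SYBR Green and read by fluorescence.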
Hits are given with their value; n = inactive; [ ] = another dose, or the depositor's remark.

SMILES	Pf Dd2 growth
COc1cc(CNC(C)C)ccc1OCC(O)CN1CCSCC1 (configuration not stated)	n
Cc1noc(-c2ccccc2OC2CCN(C(=O)c3cnccn3)C2)n1 (configuration not stated)	n
COCC(=O)N(C1CCOCC1)C1CCN(C(=O)Cc2ccc(C)cc2)CC1	n
Cc1cccc(NC(=O)Cn2ccn3nc(-c4ccccc4)c(CO)c3c2=O)c1C	n
COc1ccc(-c2ccc(NS(=O)(=O)c3cccc(C)c3)cc2)nn1	n
O=C(CC1CCOCC1)NCc1ccc(F)cc1	n
Cc1ccc(C(=O)N2CCN(C(=O)N3CC4CC(C3)[C@H]3CCCC(=O)N3C4)CC2)s1 (some centres not stated)	n
CN1C(=O)C(CC(N)=O)=C2CCCCC21 (configuration not stated)	n
C[C@@H]1C(=O)O[C@H]2[C@H]1CC[C@@]1(C)Cc3sc(NC(=O)c4ccncc4)nc3[C@@H](C)[C@H]21	n
COc1cccc(-c2ccc(C(=O)O)cc2)c1	n
COc1ccc(-c2cn3cc(C(=O)N4CCCC4)nc3c(=O)n2CC2CC2)c(F)c1	8.9µM
Cc1ccccc1C(=O)N1CCC(c2n[nH]c(=O)n2Cc2ccc(F)cc2)CC1	n
Oc1ccccc1-c1cc(C2=CCOCC2)c2cncn2c1	1.26µM
O=C(O)CCCC(=O)N1C[C@@H]2C[C@H](C1)c1ccc(-c3ccc(Cl)cc3)c(=O)n1C2	n
Cc1cc(F)ccc1OC1CN(Cc2ccc(C#N)cc2)C1	n
CCOc1ccc(-c2cc3nc(C4CCN(C(=O)OC(C)(C)C)CC4)c(C(=O)Nc4ccc(C)cc4Cl)cn3n2)cc1	4µM
c1cc(-c2n[nH]c(CNC3CCC4(CCNCC4)CC3)n2)ccn1	n
CNC(=O)CC1CCOC2(CCN(C(=O)Nc3ccc4c(c3)OCCO4)CC2)C1 (configuration not stated)	n
CN(C)c1nccnc1OC1CCN(C(=O)c2ccn[nH]2)C1 (configuration not stated)	n
CC(=O)NCC(=O)N1CC(F)(F)C[C@H]1c1nc(C2CC2)no1	n
Cc1cc(=O)n(Cc2ccccc2)c2c1c(C)nn2-c1ccccc1	n
C=CCCC(=O)N1CCOc2c(O)cc(-c3nc4ccccc4s3)cc2C1	11µM
CC(NC(=O)Cn1c(-c2cccs2)cc2cc(F)ccc21)c1ccccc1 (configuration not stated)	1.1µM
CSCC(=O)N1CCC(C2CCN(C(C)=O)CC2)C1 (configuration not stated)	n
CCOc1ccc(C2c3c(-c4cc(C)ccc4O)n[nH]c3C(=O)N2Cc2cccnc2)cc1OCC (configuration not stated)	11.2µM
SMILES	Pf Dd2 growth
COc1ccc(NC(=O)N2CCn3nnc(CCC(=O)NC4CC4)c3C2)cc1	n
O=c1[nH]c(N2CCOCC2)nc2c1CCN(Cc1ccc(Cl)cc1)CC2	n[5.79 µM]
Cc1ccc(NC(=O)Cn2cc(C(=O)c3ccco3)c3ccccc32)cc1	11µM
Cc1c(CNCCCc2ccccc2)c(C(=O)O)c(C)n1Cc1cccc(Cl)c1	8.9µM
Cc1cc(C)n(CCNC(=O)c2ccc3c(c2)[nH]c(=O)n3C2CCC(O)CC2)n1 (configuration not stated)	n
COc1cc(OC)c(OC)cc1CN1CCc2nc(Nc3ccc4c(c3)OCCO4)ncc2C1	10µM
COc1ccc(N2CC(c3noc(-c4ccc(C(C)(C)C)cc4)n3)CC2=O)cc1OC (configuration not stated)	n
Cc1c(-c2ccc(F)cc2)[nH]c2ccc(CNC(=O)CN3CCOC3=O)cc12	n
CC(C)Oc1cccc2c1c(NC(=O)C1CCCO1)nn2Cc1ccccc1 (configuration not stated)	n
CCC(c1ccccc1)N1Cc2cc(NS(=O)(=O)c3ccc(F)cc3)ccc2OC(C)C1=O (configuration not stated)	n
CCN1c2cc(C(=O)Nc3ccc(OC(F)(F)F)cc3)ccc2C(=O)N2CCCCC21 (configuration not stated)	1.8µM
O=C(NCc1ccccn1)c1csc(N2CCN(c3ccccc3)CC2)n1	n
CCC(C)(C)C(=O)NCCc1noc(C2CC2)n1	n
CCc1cccc2c(C(CC(=O)NCCC(C)C)c3cccc(OC)c3OC)c[nH]c12 (configuration not stated)	n
CC1CCN(C(=O)Cn2ccn3nc(-c4ccc(F)cc4)c(CO)c3c2=O)CC1	n
C[C@@]12CC[C@H]3O[C@H](COc4ccccc4)OC[C@@]3(C)C1CC[C@@H](O)C2CC(=O)N1CCCC1 (some centres not stated)	n
COc1ccc(F)c(CN2CCCC3(CCN(C(=O)c4ccsc4)C3)C2)c1 (configuration not stated)	n
O=C(CN1CC2CC(C1)[C@H]1CCCC(=O)N1C2)N1CCN(c2ccccc2)CC1 (some centres not stated)	n
COc1ccc(C2(C(=O)N3CCCCCCN(C)C(=O)[C@@H]4CCC[C@@H]43)CC2)cc1	n
O=C(Nc1ccc2c(c1)CN(Cc1ccccc1F)C(=O)CO2)c1ccc(Cl)cc1	n
Cc1ccc(CN2C(=O)NC3(CCCN(C(=O)c4cccc(Cl)c4)C3)C2=O)cc1 (configuration not stated)	n
CN1CCN(C(=O)[C@@H]2CCC[C@@H](NC(=O)c3ccc(Cl)cc3)CN(C)C(=O)C2)CC1	n
CN(Cc1ccccc1)Cc1cn([C@H]2CO[C@H]3[C@@H]2OC[C@@H]3NC(=O)Nc2cccc(C(F)(F)F)c2)nn1	n
Cc1ccc(-c2cn3c(n2)sc2cc(C(=O)NC4CCCCCC4)ccc23)cc1	n
COc1ccc(CN2CCOCCNC(=O)CC2)cc1Cc1c(C)noc1C	n
SMILES	Pf Dd2 growth
O=C(C1CC1)N1CCc2nc(-c3ccccc3)nc(-c3ccc(Cl)cc3)c2C1	n
Cn1cc(-c2ccc(O)c(F)c2)c2nc(CN3CCOCC3)cn2c1=O	n
Cc1nccn1CCNC(=O)CCC[C@@H]1[C@H]2CCCN3CCC[C@@H](CN1C(=O)c1cccnc1)[C@@H]23	n
CCN(Cc1noc(C2CCC2)n1)C(=O)C1CCN(c2ccccc2)C1=O (configuration not stated)	n
C#CCNC(=O)CC[C@H]1CNC(=O)[C@@H]2[C@@H](CCN2Cc2ccc(C)cc2)N1C	n
CCOc1ccc(-c2nnc3n2CCCC3)cc1OCC	n
O=c1[nH]c(N2CCOCC2)nc2c1CCN(Cc1ccccc1Br)CC2	1.3µM
COc1ccc(-c2nc(C3CC3)nc3c2CN(C(=O)c2ccccc2F)CC3)cc1	n
